CYP2C19 inhib: blocks human cytochrome P450 2C19. P33261. 96,000 tested, 21% active. CYP2C19 Supersomes, luciferin-H EGE luminescence, 30 min. inhibition, % at 5 µM;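 active = CYP2C19 inhibition above a set limit at 5 µM in the primary screen, cut at about 50% in these data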
CYP2C19 activ: activators of human cytochrome P450 2C19; 96,000 tested, under 10 active; activation factor at 5 µM; recombinant CYP2C19, luciferin-H EGE luminescence; active compounds read high; 0 = fully inhibited enzyme, 1 = untreated enzyme; P33261;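 active = activation factor of at least 2 at 5 µM in the primary screen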
CYP2C9 activ: activators of human CYP2C9; P11712; recombinant CYP2C9, luciferin-H conversion, luminescence; active compounds read high; factor 1 = untreated enzyme, 0 = blocked; activation factor at 5 µM; 96,000 tested, 1.4% active;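 active = activation factor of 2 or more for CYP2C9 at a 5 µM dose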
Cav3 T inh: inhibitors of human Cav3.2 T-type calcium channel | O95180 | Cav3.2-expressing cells, Fluo-4 calcium fluorescence FDSS; active compounds read low | B-score at 10 µM | 100,000 tested, 4% active | AID 449739;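 active = single-dose well whose peak fluorescence ratio is a statistical outlier from its plate by either plate-standardised score or position-corrected B-score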
CYP2C9 inh: human CYP2C9 inhibition; 96,000 tested, 20% active; AID 777; CYP2C9 Supersomes, luciferin-H conversion, luminescence; inhibition, % at 5 µM; P11712;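 active = blocking of liver enzyme CYP2C9 beyond about 50% at 5 µM, limit read from the data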
Hits are given with their value; 0 = inactive; - = no result given. A selection: hits, their analogues and other compounds. The true share with any hit is near 27%.

SMILES	CYP2C19 inhib	CYP2C19 activ	CYP2C9 activ	Cav3 T inh	CYP2C9 inh
COc1ccccc1CC(=O)N1CCCc2ccccc21	67.1	0	2.6	0	0
Cn1nc(-c2ccc(N3CCOCC3)c(NS(=O)(=O)c3ccccc3)c2)c2ccccc2c1=O	53	0	0	0	0
COc1ccc(-c2n[nH]c(C)c2-c2ccc(Cl)cc2)c(O)c1	63.3	0	0	0	0
N#CC1(P(=O)(c2ccccc2)c2ccccc2)CC1	0	0	0	0	0
CCOC(=O)c1[nH]c2ccccc2c1NC(=O)c1ccc(Br)o1	-	-	-	0	-
O=C(O)CN1C(=O)SC(Nc2ccccc2C(=O)O)C1=O (stereo unspecified)	0	0	0	0	0
CCc1nnc(NC(=O)C2CCC2)s1	0	0	0	0	0
O/N=C\c1cccn1-c1ccc(Br)cc1	68.5	0	0	0	0
c1ccc(C2=Nn3c(nnc3-c3ccncc3)SC2)cc1	0	0	0	0	0
CCOC(=O)c1c(C)oc2ccc(O)cc12	0	0	2.7	0	0
O=C(Nc1nc(-c2ccc(Cl)s2)cs1)c1cccs1	54	0	0	0	85
Cc1ccc(S(=O)(=O)N2CCN(S(=O)(=O)N(C)C)CC2)c(C)c1	0	0	0	0	0
Cc1ccc(OCC(O)CN2C(=O)NC(C)(C)C2=O)cc1C (stereo unspecified)	84	0	0	0	0
O=C(CN(CCc1ccccc1)C(=O)CNS(=O)(=O)c1ccc(F)cc1)NCC1CCCO1 (stereo unspecified)	0	0	0	0	0
Cc1ccc(-c2nnc(N(C)C(=O)c3ccccn3)s2)cn1	0	0	0	0	0
N#C/C(=C/c1cccc(C(F)(F)F)c1)c1nc(CCN2C(=O)c3ccccc3C2=O)cs1	0	0	0	0	0
Cc1ccnc(NC(=O)CCC(=O)N(CC(=O)NCC2CCCO2)Cc2ccc(F)cc2)c1 (stereo unspecified)	0	0	0	0	0
CC(c1ccccc1)N1CC(C(=O)N2CCN(c3ccc(F)cc3)CC2)CC1=O (stereo unspecified)	0	0	0	0	0
CCN(C(=O)COC(=O)c1cc(C)n(-c2ccc(F)cc2)c1C)C1CCS(=O)(=O)C1 (stereo unspecified)	0	0	0	0	0
Cc1cc2c(ccc3[nH]onc32)n1	0	0	0	0	0
CCOC(=O)N1CCN(S(=O)(=O)c2ccc(OC)c(Cl)c2Cl)CC1	99	0	0	0	0
COc1ccc(Oc2c(Cl)cnn(-c3ccc(C)cc3)c2=O)cc1	0	0	0	0	0
O=S(=O)(NC1CC1)c1ccc(S(=O)(=O)N2CCCC(c3nc(-c4cccnc4)no3)C2)cc1 (stereo unspecified)	69.7	0	0	0	59.2
Cc1ccc(CNC(=O)Cn2cccc2C(=O)c2ccccc2)cc1	0	0	0	-4.89	0
CCOc1ccc(OCC(=O)Nc2ccc(S(=O)(=O)Nc3cc(C)nc(C)n3)cc2)cc1	0	0	0	0	0
SMILES	CYP2C19 inhib	CYP2C19 activ	CYP2C9 activ	Cav3 T inh	CYP2C9 inh
Cc1cc(C)c(C(=O)CSc2n[nH]c(=O)n2C2CC2)cc1C	52.0	0	0	0	76.9
CC(C)Cc1nc(S(=O)(=O)c2ccc(Cl)cc2)c(N2CCOCC2)o1	57	0	0	0	0
O=C(Oc1ccccc1Cl)c1ccc(-n2cncn2)nc1	93	0	0	0	78
O=C1N=C(N2CCOCC2)S/C1=C1\C(=O)N(Cc2ccccc2)c2ccc(Br)cc21	0	0	0	-	61.6
CCc1nnc(NC(=O)C2Cc3ccccc3CN2S(=O)(=O)c2cccs2)s1 (stereo unspecified)	61	0	0	0	63
COC(=O)C(C#N)c1nc2ccccc2nc1N1CCN(Cc2ccc3c(c2)OCO3)CC1 (stereo unspecified)	50	0	0	-	0
COc1ccc(CCNS(=O)(=O)c2cccc(F)c2)cc1OC	51	0	0	0	51
COc1ccc(C(=O)NCCn2ccc3ccccc32)cc1OC	0	0	0	0	0
Cc1csc(NC(=O)C2CCCN2C(=O)Oc2ccccc2)n1 (stereo unspecified)	0	0	0	0	0
Cc1ccc(O)c(C(=O)c2coc(=N)c(C(=O)NC(C)C)c2)c1	0	0	0	0	0
CC(C)c1cc(N2CCN(C(=O)c3ccco3)CC2)n2c(nc3ccccc32)c1C#N	63	0	0	0	74
Cc1cc(C(=O)NCc2cccnc2)no1	0	0	0	0	0
CCOc1ccc(N(CC(=O)NCc2ccco2)S(C)(=O)=O)cc1	0	0	0	0	0
